According to PubChem BioAssay AID449729 (Southern Research Specialized Biocontainment Screening …, 2010):
The source made the active and inactive calls. The rule behind the calls is not given here.

Target: Large T antigen (Simian virus 40) (UniProt P03070)
Assay: SV40 TAg ATPase inhibitors, biochemical, ADP-Hunter, purified TAg, synthesized compounds, set 2 (AID 449729)
Details: ADP-Hunter fluorescence; series mostly up to 100 µM; inhibition: at the top concentration

Sequence of Large T antigen (Simian virus 40) (P03070 whole entry, looked up): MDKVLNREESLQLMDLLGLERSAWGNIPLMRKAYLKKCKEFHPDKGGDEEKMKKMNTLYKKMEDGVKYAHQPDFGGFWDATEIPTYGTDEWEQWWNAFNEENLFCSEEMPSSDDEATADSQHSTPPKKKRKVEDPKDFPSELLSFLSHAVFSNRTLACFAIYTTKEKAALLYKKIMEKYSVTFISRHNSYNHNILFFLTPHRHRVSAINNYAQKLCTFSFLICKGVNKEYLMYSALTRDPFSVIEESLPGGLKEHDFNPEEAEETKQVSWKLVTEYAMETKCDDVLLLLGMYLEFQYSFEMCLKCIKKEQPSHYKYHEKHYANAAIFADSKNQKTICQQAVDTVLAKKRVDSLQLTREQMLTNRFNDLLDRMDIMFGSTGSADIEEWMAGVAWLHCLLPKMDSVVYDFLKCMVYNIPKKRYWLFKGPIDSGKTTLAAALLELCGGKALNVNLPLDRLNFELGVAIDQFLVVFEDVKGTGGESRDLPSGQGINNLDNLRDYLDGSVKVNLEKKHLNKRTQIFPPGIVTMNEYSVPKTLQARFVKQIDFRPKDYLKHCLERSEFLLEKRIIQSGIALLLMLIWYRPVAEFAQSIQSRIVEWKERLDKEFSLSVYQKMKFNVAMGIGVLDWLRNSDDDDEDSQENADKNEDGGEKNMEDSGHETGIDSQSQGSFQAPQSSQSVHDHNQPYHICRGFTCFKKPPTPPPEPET

inhibition, inactive:
COc1cccc(C(C)(O)c2cccc(OC)c2)c1 -2.76%
C=C(c1ccc(F)cc1)c1ccc(F)cc1 -8.98%
C=C(c1ccc(Cl)cc1)c1ccc(Cl)cc1 -4.26%
Oc1ccc(C2(c3ccc(O)cc3)CC2)cc1 107%
C=C(c1cccc(OC)c1)c1cccc(OC)c1 -17.5%
C=C(c1ccc(Br)cc1)c1ccc(Br)cc1 -0.08%
CC(C)(c1ccc(O)cc1)c1cccc(O)c1 6.54%
C=C(c1ccccc1Cl)c1ccccc1Cl 5.38%
